Measurements reported in ChEMBL document CHEMBL3988442, “University of Dundee, Small-Polar-MMV Screening Library” (2021).

biological target: T1, Aspartate--tRNA(Asp/Asn) ligase (Mycobacterium tuberculosis (strain ATCC 25618 / H37Rv)) (UniProt P9WFW3); experiment: Assay for Asp RNA synthetase-1 from Mycobacterium tuberculosis; type: functional; set-up: scale not given: in the data most compounds retested in dose-response had high values; conditions: 30 µM
T1 sequence (whole entry): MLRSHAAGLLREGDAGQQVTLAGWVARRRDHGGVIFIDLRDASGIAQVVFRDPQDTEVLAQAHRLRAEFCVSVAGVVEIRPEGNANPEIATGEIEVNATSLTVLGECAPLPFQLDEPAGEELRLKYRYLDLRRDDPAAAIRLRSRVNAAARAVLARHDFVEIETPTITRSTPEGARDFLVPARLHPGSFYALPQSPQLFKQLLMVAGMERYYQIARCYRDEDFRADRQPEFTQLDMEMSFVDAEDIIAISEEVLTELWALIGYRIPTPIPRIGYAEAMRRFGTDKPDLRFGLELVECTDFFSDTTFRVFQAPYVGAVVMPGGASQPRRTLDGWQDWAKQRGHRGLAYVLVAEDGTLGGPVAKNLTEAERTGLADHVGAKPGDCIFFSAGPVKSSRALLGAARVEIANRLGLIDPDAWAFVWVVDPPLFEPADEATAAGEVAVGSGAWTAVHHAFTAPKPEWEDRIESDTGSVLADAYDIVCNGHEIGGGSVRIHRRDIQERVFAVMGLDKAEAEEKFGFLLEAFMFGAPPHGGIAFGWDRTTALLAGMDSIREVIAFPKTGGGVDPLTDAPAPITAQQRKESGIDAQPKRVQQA

SMILES	Percent Effect
Cc1cc(C(=O)NCCn2nc3ccccn3c2=O)[nH]n1	-1.59%
Cc1ncsc1C(=O)NCCSCc1cccs1	2.21%
COc1ccc(CN(C)C(=O)CCC(=O)c2cccs2)c(OC)c1OC	1%
Fc1ccc(-c2cnc(CN3CCCC3Cn3cccn3)o2)cc1 (stereo not given)	-1.83%
O=C(NS(=O)(=O)c1cc(Cl)sc1Cl)c1cccc2c1OCCO2	1.84%
O=C(Cn1ccnc1)N1C[C@@H]2CC[C@H](Oc3ccccc3Cl)[C@@H]2C1	-0.551%
CC(C)N1CCN(C(=O)Nc2cnn(CC(N)=O)c2)CC1	-5.08%
CC(O)CN1CCN(C(=O)c2cccc(CC#N)c2)CC1 (stereo not given)	2.73%
COCC1CC2(CCN(Cc3cnn(C)c3)CC2)CN1C(C)C (stereo not given)	10.7%
CCn1nc(CC(C)C)cc1C(=O)NCCCOC	-0.668%
Cc1nc(N2CCN(C)CC2)ncc1C(=O)N1CCC(O)(CO)CC1	3.4%
CCO[C@H]1CO[C@@]2(CCCN(S(=O)(=O)c3ccccc3)C2)C1	4.62%
CCn1ccnc1CN(C)CC1CCCN1c1cccnn1 (stereo not given)	7.69%
COc1ccc(CN2C[C@@H](OCc3csc(C)n3)[C@H]3COC[C@H]32)cc1	-1.16%
COc1cccc(OCc2cc(C(=O)NC[C@H]3CCCN3)n[nH]2)c1	1%
CN(C)c1cc(C(=O)N2CCCN(Cc3cscn3)CC2)ccn1	-2.62%
COc1ccc(C)cc1CNCc1ccc(-n2nc(C)cc2C)nc1	-2.68%
Cn1cnc2c1C(COCC1CCOCC1)CN(C1CCOCC1)C2 (stereo not given)	3.46%
NC(=O)c1ccc(OCC(=O)N2CCCC(n3cccn3)C2)cc1 (stereo not given)	-4.7%
COCCN1CCN(CCCS(=O)(=O)c2ccccc2)CC1C (stereo not given)	-4.25%

SMILES	Percent Effect
COc1ccc(CN2CCCC(Nc3cccc(F)c3)C2)cc1O (stereo not given)	5.06%
O=C(NCc1ccccc1F)N1CCC(C2OCCO2)CC1	-2.61%
Cc1cc(NC(=O)NCC(C)N2CCc3ccccc32)no1 (stereo not given)	2.59%
O=C(c1ccc[nH]1)N1C[C@H]2CC[C@@H]1CN(c1ncccn1)C2	-4.31%
Cc1noc(C)c1CCC(=O)N1CCN(CCn2cncn2)CC1	6.07%
CCN1CC(C(=O)NC(C)(C)CNC(=O)OC(C)(C)C)CC1=O (stereo not given)	4.36%
COc1cc(CCC(C)O)c(OC)c2c1OCO2 (stereo not given)	-0.435%
CC(=O)Nc1nc(C(=O)N2CCCC2c2noc(C)n2)cs1 (stereo not given)	0.425%
COC[C@H]1CCC[C@]12CN(C(=O)NCc1ccccc1)CCO2	-3.75%
Cc1[nH]/c(=N\C(=O)c2csc(NCC(C)C)n2)sc1C	0.43%
Cc1ccc(CN2CCC3(C2)C(=O)N(CC(C)C)c2ccccc23)s1 (stereo not given)	-0.155%
CN1CCN(C(=O)[C@H]2C[C@@H]3CCN(c4ncc(F)cn4)C[C@@H]3O2)CC1	-1.43%
Cc1cc(C2CCCN2CCCc2nc3ccccc3o2)on1 (stereo not given)	-0.533%
CC(C)(C)c1cc(CN2CC[C@@H](NC(=O)c3cccnc3)[C@H](O)C2)n[nH]1	-4.62%
COc1ccccc1OCc1cc(C(=O)N2CC(O)C2)n[nH]1	2.09%
Cc1cccc(C)c1OCCNC(=O)NC(C)c1nncn1C (stereo not given)	-2.19%
CC1CCCCN1C(=O)CN1CCN(c2ccc3nncn3n2)CC1 (stereo not given)	0.945%
Cc1cc(C)n(CC2CCCN2CCc2ccncc2)n1 (stereo not given)	-1.26%
Cc1nc(C)n(C2CCCN(C(=O)c3cc4ccccc4n3C)C2)n1 (stereo not given)	-0.634%
Cn1cc(N2CCC3(CCN(S(=O)(=O)C4CC4)C3)C2=O)cn1 (stereo not given)	-3.64%
